Assay: probe aWnt5a binding to arrayed compounds – biochemical, biotinylated probe, 635/667 nm fluorescence, primary screen (AID 1113);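 further: score merges 667 nm fluorescence intensity with signal-to-noise per printed feature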
Conditions: small-molecule microarray, higher = more signal

| SMILES | composite z-score |
| --- | --- |
| C=CCC(OC(C)=O)[C@@H]1[C@@H](N(Cc2cccc3ccccc23)C(=O)c2ccc(C)cc2)c2cc(OCCCO)ccc2N1C(=O)c1ccc(-c2ccccc2)cc1 (some centres not stated) | -0.135 |
| C=CCN1C(=O)[C@]2(O[C@H](CCn3cc(CCO)nn3)[C@@H]([Si](C)(C)c3ccc(OC)cc3)[C@@H]2C)c2cc(NC(=O)c3ccc(OC)cc3)ccc21 | -0.124 |
| CC(=O)NCCCC[C@@H]1NC(=O)[C@@H]2C[C@H](C(=O)NCCCCCCN(C)C)[C@H](c3ccc(O)cc3)N2C1=O | -0.201 |
| CO[C@@H]1COC(=O)[C@H](COCc2ccccc2)NC(=O)CC=C[C@@H](C)[C@H](OC)COC(=O)[C@H](COCc2ccccc2)NC(=O)CC=C[C@H]1C | -0.0927 |
| COCCOC(=O)N1C(=O)[C@@]2(c3ccccc31)[C@H](C(=O)N1CCc3cc(OC)c(OC)cc3C1)[C@H]1C(=O)O[C@H](c3ccccc3)[C@H](c3ccccc3)N1[C@@H]2c1ccccc1OCCO | -0.124 |
| C=C(CCCC)/C(=C/C[C@@H](OC(=O)c1ccncc1)c1cccc(OCCO)c1)c1cc(C(=O)OC)ccc1OC | -0.143 |
| C#CCCCON=C1C[C@@H](O)[C@@H](O)[C@@H]2[C@@H]3C(=O)N(Cc4ccc5c(c4)OCO5)C(=O)[C@@H]3CC[C@@H]12 | -0.096 |

Reference: PubChem BioAssay
